# Inconclusive results are not listed. Entries that show only a call come without a potency. A number with no mark means an inactive call. Activity calls are given as the source filed them. Calls come from the whole dose curve; as a rule, active = well fitted curve in the direction sought with a large enough effect; inconclusive = small, poorly fitted or top-dose-only effect, or another doubt; inactive = no such curve, though single readings can be large; an effect the other way counts as inactive or inconclusive.
# Legend:
# [1] = Confirmatory screen GU Rhodamine qHTS for Zika virus inhibitors qHTS (AID 1347157); settings: purified enzyme assay, Rhodamine110 substrate fluorescence, 15 min; note: potency is the fitted concentration of half-maximal effect; nearly all actives have a fitted effect of over 70% in size
# Summary of the method: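 Percent inhibition derives from the 15-min fluorescence change (ex 480, em 540 nm), normalized to no-enzyme and no-inhibitor wells. Reactions contained 25 nM NS2B-NS3 complex and 1.5 microM substrate in 10 mM Tris-HCl pH 8.0.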
# [2] = system: Zika virus NS2B-NS3 protease (linked construct); experiment: Primary screen NINDS Rhodamine qHTS for Zika virus inhibitors (AID 1347160); settings: purified NS2B-NS3 protease, Rhodamine110 substrate fluorescence; series mostly up to 57.1 µM; note: nearly all actives have a fitted effect of over 55% in size; note: potency is the fitted concentration of half-maximal effect
# Summary of the method: (§1)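 Kinetic fluorescence (Ex 480 nm, Em 540 nm) over 15 min with 1.5 microM Rhodamine110 peptide and 25 nM linked protease.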
# [3] = Confirmatory screen NINDS Rhodamine qHTS for Zika virus inhibitors (AID 1347161); settings: purified enzyme assay, Rhodamine110 substrate fluorescence, 15 min; note: potency is the fitted concentration of half-maximal effect; nearly all actives have a fitted effect of over 60% in size
# Summary of the method: as §1
# [4] = Tertiary RLuc qRT-PCR qHTS assay for Zika virus inhibitors (AID 1347169); settings: infected Vero cells, reporter luminescence, 48-72 h; series mostly up to 45.9 µM; note: top concentration of the series differs between compounds; nearly all actives have a fitted effect of over 55% in size
# Summary of the method: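 Orthogonal cell-based infection assay using recombinant ZIKV-RLuc (Cambodian) in Vero cells; compound added prior to virus at MOI 1-2. Incubation lasts 48-72 hrs at 37 degrees C before live-cell Renilla substrate is added and luminescence measured.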
# [5] = system: Zika virus NS2B-NS3 protease (linked construct); experiment: Confirmatory screen NINDS AMC qHTS for Zika virus inhibitors (AID 1347152); settings: Purified linked NS2B-NS3, AMC substrate fluorescence; series mostly up to 56.6 µM; note: nearly all actives have a fitted effect of over 70% in size; note: potency is the fitted concentration of half-maximal effect;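 for activity change, negative = inhibition: AMC fluorescence gain from cleaved Bz-Nle-KRR-AMC substrate over 15 min; top concentration of the series differs between compounds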
# Summary of the method: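 In this dose-response qHTS, AMC release from 10 microM Bz-Nle-KRR-AMC by 1 nM linked protease is measured over 15 minutes (about 20% conversion) at pH 8.0. Percent inhibition is fitted to a 4-parameter Hill curve.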
# [6] = system: Zika virus NS2B-NS3 protease (unlinked complex); experiment: Primary screen GU Rhodamine qHTS for Zika virus inhibitors: Unlinked NS2B-NS3 protease assay (AID 1347159); settings: Recombinant ZIKV NS2B-NS3 protease, Rhodamine110 substrate fluorescence; series mostly up to 107 µM; note: nearly all actives have a fitted effect of over 60% in size; note: potency is the fitted concentration of half-maximal effect
# Summary of the method: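 A qHTS format was used, with compound concentrations ranging up to 114 microM. Each compound was preincubated with 25 nM NS2B-NS3 protease, and the substrate was then added at 1.5 microM. Curves were fitted with a 4-parameter Hill model.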
# [7] = Vero cells viability qHTS for Zika virus inhibitors (AID 1347167); settings: cytotoxicity counter-screen (Zika); series mostly up to 45.9 µM
# Summary of the method: (§2)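 Counter-screen for cytotoxicity of hits from NS2B-NS3 protease qHTS. Overnight-attached cells (2.5 x 10^5 cells/mL, DMEM/4% FBS) were dosed in titration, incubated 24 to 48 hours, then assayed by CellTiter Glo.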
# [8] = HepG2 cells viability qHTS for Zika virus inhibitors (AID 1347168); settings: Zika counter-screen; series mostly up to 45.9 µM
# Summary of the method: as §2
# [9] = ZIKV-mCherry secondary qHTS for Zika virus inhibitors (AID 1347158); settings: Vero cells, ZIKV-mCherry infection imaging, 48-72 h; series mostly up to 49.2 µM; note: top concentration of the series differs between compounds
# Summary of the method: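 Vero cells (5,000/well) were given compound, then infected with ZIKV-mCherry at MOI 1 for 48–72 h at 37 °C. After PFA fixation and Hoechst staining, imaging gave percent mCherry-positive cells. The positivity threshold was RFU above 450, 3 SD over negative controls.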
# [10] = system: Zika virus NS2B-NS3 protease (linked construct); experiment: 384 well plate NINDS Rhodamine confirmatory qHTS for Zika virus inhibitors (AID 1347164); settings: rhodamine-110 peptide substrate fluorescence; series mostly up to 100 µM; note: nearly all actives have a fitted effect of over 65% in size; note: potency is the fitted concentration of half-maximal effect; for activity change, negative = inhibition: top concentration of the series differs between compounds
# Summary of the method: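 Compounds are incubated about 15 minutes with linked protease (5, 30 or 60 nM final). Rhodamine 110-tagged Ac-LKRR substrate (10 microM final) is added and fluorescence measured after 25 minutes.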
# [11] = system: Zika virus NS2B-NS3 protease (linked); experiment: 384 well plate NINDS AMC confirmatory qHTS for Zika virus inhibitors (AID 1347163); settings: Recombinant NS2B-NS3 protease, Ac-VKTGKR-AMC fluorescence; series mostly up to 100 µM; note: nearly all actives have a fitted effect of over 50% in size; note: potency is the fitted concentration of half-maximal effect;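 for activity change, negative = inhibition: linked protease at 5 30 or 60 nM final depending on run; fluorescence of AMC released from Ac-VKTGKR-AMC peptide cleaved by the protease; top concentration of the series differs between compounds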
# Summary of the method: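 Linked NS2B-NS3 protease (final 5 nM, 30 nM or 60 nM) was preincubated with compounds (final up to 1 mM) for ~15 minutes. Ac-VKTGKR-AMC substrate (final 30 microM) then reacted for 25 minutes at room temperature in the dark. Fluorescence (ex 355/em 460 nm) was normalized to no-enzyme and no-inhibitor controls.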
# [12] = system: Zika virus NS2B-NS3 protease (unlinked complex); experiment: Confirmatory screen GU AMC qHTS for Zika virus inhibitors (AID 1347153); settings: Recombinant NS2B-NS3 protease, AMC substrate fluorescence;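 note: enzyme at 25 nM with substrate at 10 µM below its Km of 18.3 µM; potency is the fitted concentration of half-maximal effect; nearly all actives have a fitted effect of over 70% in size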
# Summary of the method: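 Fluorescence change (ex 340/em 450 nm) over 15 min, ~20% substrate conversion, normalized to no-inhibitor and no-enzyme controls, then Hill-fitted. Unlinked protease at 25 nM; AMC peptide 10 µM.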
smiles,measurement,setting,value
CC12CCC3C(C)(C)C(O)CCC3(C)C1Cc1c(oc(C(=O)O)cc1=O)O2 (stereo unspecified),Potency,[1],24.3 µM (active)
same,Potency,[2],inactive
same,Potency,[3],27.3 µM (active)
same,Potency,[4],inactive
CC(C)(O)C1CC=C(C(=O)OCC2OC(Oc3c(O)cc(C(=O)O)cc3O)C(O)C(O)C2O)CC1 (stereo unspecified),Potency,[5],inactive
same,Potency,[6],inactive
same,Potency,[3],7.64 µM (active)
same,outcome,[7],inactive
same,outcome,[8],inactive
same,Potency,[4],inactive
CC(C)N=c1cc2n(-c3ccc(Cl)cc3)c3ccccc3nc-2cc1Nc1ccc(Cl)cc1,outcome,[9],inactive
same,Potency,[10],inactive
same,outcome,[7],inactive
CC1(C)CCC(C)(C)c2cc3c(cc21)Sc1ccccc1N=C3c1ccc(C(=O)O)cc1,Potency,[5],7.84 µM (active)
same,Potency,[1],1.56 µM (active)
same,Potency,[6],2.51 µM (active)
same,Potency,[2],2.24 µM (active)
same,Potency,[3],1.75 µM (active)
same,Potency,[11],8.91 µM (active)
same,Potency,[10],4.47 µM (active)
same,outcome,[7],inactive
same,outcome,[8],inactive
O=C(O)c1cc(O)c2cccc(O)c2c1O[C@@H]1O[C@H](CO)[C@@H](O)[C@H](O)[C@H]1O,Potency,[5],30.6 µM (active)
same,Potency,[12],30.6 µM (active)
same,Potency,[1],10.9 µM (active)
same,outcome,[9],inactive
same,Potency,[6],10 µM (active)
same,Potency,[2],5.01 µM (active)
same,Potency,[3],2.73 µM (active)
same,Potency,[11],inactive
same,Potency,[10],2.82 µM (active)
same,outcome,[7],inactive
same,outcome,[8],inactive
same,Potency,[4],inactive
O=C(NC[C@H](O)CN1CCc2ccccc2C1)c1cc(NC2COC2)ncn1,Potency,[6],inactive
CC(=O)c1c(C)cc(O)cc1O[C@@H]1O[C@H](CO)[C@@H](O)[C@H](O)[C@H]1O,Potency,[1],30.6 µM (active)
same,Potency,[6],inactive
same,Potency,[4],inactive
C/C(=C/CCC(CO)C1CCC2(C)C3CCC4C(C)(C)C(OC5OC(CO)C(O)C(O)C5O)CC(O)C45CC35CCC12C)COC1OC(CO)C(O)C(O)C1O (stereo unspecified),Potency,[6],inactive
same,Potency,[2],inactive
CC(C)(O)c1ccc2c(c1)C(O)CC1C(C)(C(=O)O)CCCC21C (stereo unspecified),Potency,[6],inactive
same,Potency,[2],inactive
Cc1ccc2c(c1)C=Cc1cc(C)ccc1C2c1cn(Cc2ccc(C(=O)Nc3nn[nH]n3)o2)c(=O)[nH]c1=S,Potency,[6],3.16 µM (active)
CC1(C)NC2N(C1=O)c1ccccc1C2(O)CC(C(=O)O)n1cnc2ccccc2c1=O (stereo unspecified),Potency,[6],inactive
same,Potency,[2],inactive
CC1CCC2C(C)(C)C(O)CCC2(C)C12Cc1c(O)cc3c(c1O2)C(N)=NC3 (stereo unspecified),Potency,[6],inactive
same,Potency,[2],inactive
COc1cc(C[C@H]2COC(=O)[C@@H]2Cc2ccc(O)c(OC)c2)ccc1O,Potency,[6],35.5 µM (active)
COC(=O)CC1(O)C(=O)Nc2ccccc21 (stereo unspecified),Potency,[6],inactive
CC1=CCC2C(C)(CO)CCCC2(CO)C1CO (stereo unspecified),Potency,[6],15.8 µM (active)
C=CC(C)(O)CC/C=C(\C)C(=O)OCC1OC(OC2CCC3(C)C(CCC4(C)C3CC=C3C5CC(C)(C)C(O)CC5(C(=O)O)CCC34C)C2(C)C)C(O)C(OC2OC(CO)C(O)C(OC3OC(CO)C(O)C(OC4OC(COC5OC(CO)C(O)C(O)C5O)C(O)C(O)C4O)C3O)C2O)C1O (stereo unspecified),"activity change, negative = inhibition",[6],5.91% [at 19.1 µM]
Cc1onc(-c2ccccc2)c1C(=O)N[C@@H]1C(=O)N2[C@@H]1SC(C)(C)[C@@H]2C(=O)O,Potency,[6],inactive
same,Potency,[2],inactive
C[C@H]1CN(C[C@H](Cc2ccccc2)C(=O)NCC(=O)O)CC[C@@]1(C)c1cccc(O)c1,Potency,[6],inactive
same,Potency,[2],inactive
CC12CCC3c4ccc(O)cc4CCC3C1CCC2OC1OC(C(=O)O)C(O)C(O)C1O (stereo unspecified),Potency,[6],inactive
same,Potency,[2],inactive
COc1cc(N2CCC(O)CC2)ccc1Nc1cc(Nc2ccccc2S(=O)(=O)C(C)C)c2cc[nH]c2n1,Potency,[6],inactive
same,Potency,[2],inactive
C=C(C)[C@@H](C)[C@H]1O[C@]23C[C@]4(CO2)C(CCC2[C@@]5(C)CC[C@H](O[C@@H]6OC[C@H](O)[C@H](O[C@@H]7O[C@H](CO)[C@@H](O)[C@H](O)[C@H]7O)[C@H]6O[C@@H]6O[C@@H](CO)[C@H](O)[C@H]6O)C(C)(C)C5CC[C@]24C)C3[C@@](C)(O)[C@@H]1OC(C)=O (stereo partly specified),Potency,[6],inactive
CC1OC(OC2C(CO)OC(OCC3OC(OC(=O)C45CCC(C)(C)CC4C4=CCC6C7(C)CCC(OC8OC(C(=O)O)C(O)C(OC9OC(CO)C(O)C(O)C9O)C8O)C(C)(C)C7CCC6(C)C4(C)CC5)C(O)C(O)C3O)C(O)C2O)C(O)C(O)C1O (stereo unspecified),"activity change, negative = inhibition",[6],16.6% [at 19.1 µM]
same,"activity change, negative = inhibition",[2],9.74% [at 10.7 µM]
CCc1cc2c(=O)c(-c3nc4ccccc4s3)coc2c(CN2CCCCC2)c1O,Potency,[6],12.6 µM (active)
same,Potency,[2],inactive
C=CC(C)(CC/C=C(\C)CC/C=C(\C)CC(O)/C=C(\C)C(=O)O)O[C@@H]1O[C@H](CO)[C@@H](O)[C@H](O)[C@H]1O[C@@H]1O[C@H](CO)[C@@H](O)[C@H](O)[C@H]1O (stereo partly specified),Potency,[6],inactive
same,Potency,[2],inactive
O=C1C[C@@H](c2ccc(O)cc2)Oc2cc(O)ccc21,Potency,[6],inactive
same,Potency,[2],inactive
Cc1c(CN(C)C(=O)/C=C/c2cnc3c(c2)CCC(=O)N3)oc2ccccc12,Potency,[6],inactive
same,Potency,[2],inactive
CO[C@@H]1COCC[C@@H]1N[C@@H]1CC[C@@](C(=O)N2CCc3ncc(C(F)(F)F)cc3C2)(C(C)C)C1,Potency,[6],inactive
same,Potency,[2],inactive
CC(=O)O[C@@]1(C)C[C@@H](O)[C@]2(O)C=CO[C@@H](O[C@@H]3O[C@H](CO)[C@@H](O)[C@H](O)[C@H]3O)[C@@H]21,Potency,[6],inactive
same,Potency,[2],inactive
CCCC(N[C@@H](C)C(=O)N1[C@H](C(=O)O)C[C@@H]2CCCC[C@@H]21)C(=O)OCC (stereo partly specified),Potency,[6],inactive
same,Potency,[2],inactive
CCOC(=O)[C@H](CCc1ccccc1)CC1(C(=O)N[C@H]2CCc3ccccc3N(CC(=O)O)C2=O)CCCC1,Potency,[6],inactive
same,Potency,[2],inactive
COc1cc(-c2cccc(O)c2)cc2c1OCO2,Potency,[6],35.5 µM (active)
COC(=O)C12C(=O)C(C)=C(O)C1(C)C(C)=CC1C34CCC(OC3=O)C(C)(C)C4CCC12C (stereo unspecified),Potency,[6],inactive
same,Potency,[2],inactive

# From PubChem BioAssay (NCATS)
